According to PubChem BioAssay AID1159580 (chemical genetic matrix, 2015):
Screen size: about 5,500 compounds; about 2,000 (36%) were called active. Another 18% or so got no clear call; they are omitted. No stated cut-off is given here; in the data, active means normalized growth mostly below about 0.91 (no sharp cut-off); inconclusive means no clear call, values can overlap the other calls; inactive means mostly above about 0.92. The list shows a part of the results.

Experiment: chemical genetic growth profiling, strain panel (AID 1159580);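 further: tested at 20 µM; growth read once vehicle control cultures reached saturation at 30 °C; 1 = growth at the plate median or of vehicle wells; lower values mean less growth of the strain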
Conditions: S. cerevisiae deletion strains, growth OD

Measured: normalized growth

C#CCN1C(C)=C(C(=O)OC)C(c2cccc([N+](=O)[O-])c2)C(C(=O)OCC)=C1C (stereo not given)
inactive: locus YAL013W, strain DEP1, hits give low values 1.01 | locus YAL040C, strain CLN3, hits give low values 0.971 | locus YCL061C, strain MRC1 (second series), hits give low values 1 | locus YDR363W, strain ESC2, hits give low values 1.01 | locus YER002W, strain NOP16, hits give low values 1.02 | locus YGR078C, strain PAC10, hits give low values 0.996 | locus YMR263W, strain SAP30, hits give low values 1.02 | locus YMR307W, strain GAS1, hits give low values 0.998 | locus YNL128W, strain TEP1, hits give low values 1.03 | locus YNL153C, strain GIM3, hits give low values 0.988 | locus YNL175C, strain NOP13, hits give low values 1.04 | locus YNL197C, strain WHI3, hits give low values 1.03 | locus YNL224C, strain SQS1, hits give low values 1 | locus YNL322C, strain KRE1, hits give low values 1 | locus YOR083W, strain WHI5 (second series), hits give low values 1.04
